Assay results published in the supplement of paper PMC10849652.
Of roughly 7,900 targets only a part is listed; those with a hit were picked by preference. About 0.6% of all pairs of compound and target were hits. A number with no mark means an inactive call.

Assays:
Test in all cases: log2 fold change, soluble protein after heating vs DMSO (PISA); higher = thermal stabilisation; K562 cells, 10 uM, 30 min; active = over 0.2 and 3.5 SD of the protein, either way, in both replicates (recomputed)
[1] = compound: C1COCCN1CCN2C3=CC=CC=C3N=C2NC(=O)C4=CC(=CC=C4)[N+](=O)[O-] [IRAK-1-4 Inhibitor I]
Summary of the method: (§1)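 Quantification of soluble protein used TMTpro 16plex LC-MS/MS, with channel sums equalised. Samples were the supernatant after 21,000xg for 90 min of pooled aliquots from K562 cells (2×10^6 cells/mL) treated with 10 μM compound for 30 min, heated for 3 min over 48°C-58°C, and extracted in PBS with 0.5% NP-40 at 4°C. Values, from duplicates, describe thermal stability against control samples on a log2 fold-change scale.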

[2] = compound: C=CC(=O)N1CCC[C@@H](n2nc(-c3ccc(Oc4ccccc4)cc3)c3c(N)ncnc32)C1 [ibrutinib]
Summary of the method: as §1

[3] = compound: CC(=O)c1cnc2ccc(-c3cc(Cl)c(O)c(Cl)c3)nc2c1N[C@H]1CC[C@H](CN(C)C)CC1
Summary of the method: as §1

[4] = compound: CC(C)(C)Cn1c(N)nc2ccc(-c3[nH]c(C(C)(C)C)nc3-c3ccc(F)cc3)nc21 [ralimetinib]
Summary of the method: as §1

[5] = compound: CC(C)(O)CC(=O)NCCn1ccc2ncnc(Nc3ccc(Oc4cccc(C(F)(F)F)c4)c(Cl)c3)c21
Summary of the method: as §1

[6] = compound: CC(C)C1=C2N=C(C=C(N2N=C1)NCC3=CC=CC=C3)NCCCCCCN
Summary of the method: as §1

[7] = compound: CC(C)C[C@@H](C=O)NC(=O)[C@H](CC(C)C)NC(=O)[C@H](CC(C)C)NC(=O)OCc1ccccc1
Summary of the method: as §1

[8] = compound: CC(C)N(C[C@H]1O[C@@H](n2cnc3c(N)ncnc32)[C@H](O)[C@@H]1O)[C@H]1C[C@@H](CCc2nc3cc(C(C)(C)C)ccc3[nH]2)C1 [pinometostat]
Summary of the method: as §1

[9] = compound: CC1=C(C(CC(=O)N1)C2=CC=C(C=C2)C(F)(F)F)C(=O)NC3=C(C=C4C(=C3)C=NN4)F
Summary of the method: as §1

[10] = compound: CC1=C(C2=C(C=C1)C(=O)C3=CC=CC=C3N2CCCN)C
Summary of the method: as §1

Chain of UniProt Q92968 (Q92968 whole entry, looked up): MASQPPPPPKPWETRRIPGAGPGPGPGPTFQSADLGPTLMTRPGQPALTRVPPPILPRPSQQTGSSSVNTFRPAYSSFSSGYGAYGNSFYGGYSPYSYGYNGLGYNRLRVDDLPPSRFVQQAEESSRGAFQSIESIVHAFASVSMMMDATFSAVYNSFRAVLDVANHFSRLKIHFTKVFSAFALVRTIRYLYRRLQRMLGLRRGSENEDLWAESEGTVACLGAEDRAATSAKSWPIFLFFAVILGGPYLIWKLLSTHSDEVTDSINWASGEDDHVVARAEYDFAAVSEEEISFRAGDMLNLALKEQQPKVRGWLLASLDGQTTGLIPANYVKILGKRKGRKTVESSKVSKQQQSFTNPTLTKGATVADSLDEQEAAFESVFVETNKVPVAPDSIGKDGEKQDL
Chain of UniProt P05771 (P05771 whole entry, looked up): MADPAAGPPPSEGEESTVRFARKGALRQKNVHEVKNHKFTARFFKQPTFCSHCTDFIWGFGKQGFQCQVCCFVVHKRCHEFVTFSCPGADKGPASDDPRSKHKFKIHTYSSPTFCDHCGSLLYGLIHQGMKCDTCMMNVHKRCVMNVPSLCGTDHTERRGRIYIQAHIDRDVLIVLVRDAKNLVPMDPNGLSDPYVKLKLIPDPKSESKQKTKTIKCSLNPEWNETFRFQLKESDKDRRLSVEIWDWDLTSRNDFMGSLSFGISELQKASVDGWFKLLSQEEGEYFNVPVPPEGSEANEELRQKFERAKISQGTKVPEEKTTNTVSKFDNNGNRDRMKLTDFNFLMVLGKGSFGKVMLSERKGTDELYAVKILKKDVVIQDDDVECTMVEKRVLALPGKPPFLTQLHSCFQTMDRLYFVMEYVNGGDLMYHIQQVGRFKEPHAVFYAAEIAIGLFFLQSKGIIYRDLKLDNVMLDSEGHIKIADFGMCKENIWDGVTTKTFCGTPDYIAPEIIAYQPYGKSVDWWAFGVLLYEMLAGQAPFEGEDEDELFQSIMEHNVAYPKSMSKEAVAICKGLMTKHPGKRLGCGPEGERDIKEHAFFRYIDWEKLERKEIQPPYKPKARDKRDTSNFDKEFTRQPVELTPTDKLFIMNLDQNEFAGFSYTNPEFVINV
Chain of UniProt P53350 (P53350 whole entry, looked up): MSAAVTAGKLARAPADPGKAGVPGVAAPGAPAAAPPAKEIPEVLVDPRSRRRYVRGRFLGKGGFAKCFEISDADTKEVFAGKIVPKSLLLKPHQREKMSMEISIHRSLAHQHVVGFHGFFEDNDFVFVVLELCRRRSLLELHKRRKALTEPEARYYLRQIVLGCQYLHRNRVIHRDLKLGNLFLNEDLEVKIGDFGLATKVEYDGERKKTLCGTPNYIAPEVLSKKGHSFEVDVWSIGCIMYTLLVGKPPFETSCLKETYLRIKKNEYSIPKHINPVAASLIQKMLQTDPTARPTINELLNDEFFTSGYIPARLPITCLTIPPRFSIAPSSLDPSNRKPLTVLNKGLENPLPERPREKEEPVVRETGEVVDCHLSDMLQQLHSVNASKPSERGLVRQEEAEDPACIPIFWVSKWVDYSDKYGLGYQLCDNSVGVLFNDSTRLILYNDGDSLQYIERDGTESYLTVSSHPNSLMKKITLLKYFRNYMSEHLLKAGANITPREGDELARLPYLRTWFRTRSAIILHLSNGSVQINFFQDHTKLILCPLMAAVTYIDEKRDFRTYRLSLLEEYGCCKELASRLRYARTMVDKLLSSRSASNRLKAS
Chain of UniProt Q9H307 (Q9H307 whole entry, looked up): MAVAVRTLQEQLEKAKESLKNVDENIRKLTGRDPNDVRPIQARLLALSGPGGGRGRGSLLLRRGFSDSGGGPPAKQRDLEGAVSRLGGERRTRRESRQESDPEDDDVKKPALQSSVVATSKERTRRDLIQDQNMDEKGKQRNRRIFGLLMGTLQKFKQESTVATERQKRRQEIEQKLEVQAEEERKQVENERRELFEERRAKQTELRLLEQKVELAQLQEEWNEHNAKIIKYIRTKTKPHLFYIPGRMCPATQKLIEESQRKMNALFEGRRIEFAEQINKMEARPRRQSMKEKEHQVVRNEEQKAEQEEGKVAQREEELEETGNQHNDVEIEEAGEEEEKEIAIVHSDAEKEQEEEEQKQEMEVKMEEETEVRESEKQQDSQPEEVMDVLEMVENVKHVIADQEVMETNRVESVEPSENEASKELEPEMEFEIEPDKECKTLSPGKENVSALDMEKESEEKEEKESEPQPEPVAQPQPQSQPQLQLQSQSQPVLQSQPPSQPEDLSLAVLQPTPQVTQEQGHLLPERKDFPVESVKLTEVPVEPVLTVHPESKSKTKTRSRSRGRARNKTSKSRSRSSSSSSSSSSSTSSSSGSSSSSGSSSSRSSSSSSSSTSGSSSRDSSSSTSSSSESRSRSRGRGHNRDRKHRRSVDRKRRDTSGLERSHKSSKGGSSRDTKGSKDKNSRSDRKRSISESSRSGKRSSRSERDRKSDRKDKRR
Chain of UniProt O00628 (O00628 whole entry, looked up): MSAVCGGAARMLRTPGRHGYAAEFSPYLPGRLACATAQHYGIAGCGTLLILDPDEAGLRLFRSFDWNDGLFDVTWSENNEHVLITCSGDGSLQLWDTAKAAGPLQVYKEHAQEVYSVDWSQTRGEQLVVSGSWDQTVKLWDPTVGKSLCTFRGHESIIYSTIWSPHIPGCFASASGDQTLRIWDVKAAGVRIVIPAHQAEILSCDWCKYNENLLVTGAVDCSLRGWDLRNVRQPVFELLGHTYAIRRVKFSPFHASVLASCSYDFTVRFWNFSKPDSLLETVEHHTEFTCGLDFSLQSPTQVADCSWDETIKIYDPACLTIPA
Chain of UniProt Q16822 (Q16822 whole entry, looked up): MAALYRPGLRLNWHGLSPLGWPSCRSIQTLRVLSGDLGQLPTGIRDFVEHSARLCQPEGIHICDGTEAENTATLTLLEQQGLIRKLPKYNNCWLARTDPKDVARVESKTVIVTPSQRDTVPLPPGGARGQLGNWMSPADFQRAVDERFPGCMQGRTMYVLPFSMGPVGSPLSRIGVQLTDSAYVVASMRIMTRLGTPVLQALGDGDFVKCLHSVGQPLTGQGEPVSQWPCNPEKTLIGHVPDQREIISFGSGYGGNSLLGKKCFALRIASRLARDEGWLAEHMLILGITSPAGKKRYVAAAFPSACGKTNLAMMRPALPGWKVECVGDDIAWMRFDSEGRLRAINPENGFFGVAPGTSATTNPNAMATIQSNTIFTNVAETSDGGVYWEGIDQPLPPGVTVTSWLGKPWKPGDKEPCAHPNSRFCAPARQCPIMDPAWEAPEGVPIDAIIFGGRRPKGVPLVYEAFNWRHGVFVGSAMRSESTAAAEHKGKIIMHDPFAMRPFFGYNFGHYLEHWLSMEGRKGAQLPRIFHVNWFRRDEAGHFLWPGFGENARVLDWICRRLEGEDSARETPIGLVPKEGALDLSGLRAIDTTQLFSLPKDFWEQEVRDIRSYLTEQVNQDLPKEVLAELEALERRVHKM
Chain of UniProt Q7RTV0 (Q7RTV0 whole entry, looked up): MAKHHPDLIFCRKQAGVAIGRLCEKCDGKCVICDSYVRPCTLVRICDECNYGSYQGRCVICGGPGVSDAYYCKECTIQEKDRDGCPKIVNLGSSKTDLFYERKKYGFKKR
Chain of UniProt P11498 (P11498 whole entry, looked up): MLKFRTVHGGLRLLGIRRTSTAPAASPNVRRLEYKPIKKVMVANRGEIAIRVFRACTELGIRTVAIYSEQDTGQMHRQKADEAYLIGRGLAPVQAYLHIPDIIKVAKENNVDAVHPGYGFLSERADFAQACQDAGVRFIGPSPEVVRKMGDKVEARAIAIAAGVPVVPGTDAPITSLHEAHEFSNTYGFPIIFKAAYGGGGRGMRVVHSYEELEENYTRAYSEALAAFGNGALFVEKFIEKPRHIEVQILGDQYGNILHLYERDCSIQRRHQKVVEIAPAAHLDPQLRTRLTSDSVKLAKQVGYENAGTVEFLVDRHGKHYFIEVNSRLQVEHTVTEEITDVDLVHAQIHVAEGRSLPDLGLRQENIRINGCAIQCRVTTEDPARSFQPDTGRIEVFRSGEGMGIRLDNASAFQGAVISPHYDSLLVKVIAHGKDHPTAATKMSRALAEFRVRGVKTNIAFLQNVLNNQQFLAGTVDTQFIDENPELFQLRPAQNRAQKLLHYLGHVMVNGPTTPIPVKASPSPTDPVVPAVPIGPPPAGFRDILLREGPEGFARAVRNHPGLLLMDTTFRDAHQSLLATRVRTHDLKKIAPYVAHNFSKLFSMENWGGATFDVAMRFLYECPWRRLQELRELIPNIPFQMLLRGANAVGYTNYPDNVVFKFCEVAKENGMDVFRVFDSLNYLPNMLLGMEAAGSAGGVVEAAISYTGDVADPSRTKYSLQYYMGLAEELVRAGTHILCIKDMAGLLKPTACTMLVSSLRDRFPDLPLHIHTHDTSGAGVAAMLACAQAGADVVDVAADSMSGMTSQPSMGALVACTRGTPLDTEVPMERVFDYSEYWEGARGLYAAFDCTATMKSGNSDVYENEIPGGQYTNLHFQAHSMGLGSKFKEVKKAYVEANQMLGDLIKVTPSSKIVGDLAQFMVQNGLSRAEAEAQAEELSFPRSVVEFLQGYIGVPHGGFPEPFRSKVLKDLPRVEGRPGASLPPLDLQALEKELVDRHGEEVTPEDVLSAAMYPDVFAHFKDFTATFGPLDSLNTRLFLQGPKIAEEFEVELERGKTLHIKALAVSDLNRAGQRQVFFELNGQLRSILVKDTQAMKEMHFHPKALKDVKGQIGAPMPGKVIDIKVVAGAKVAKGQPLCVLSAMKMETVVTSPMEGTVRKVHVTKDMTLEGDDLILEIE
Chain of UniProt Q96PU8 (Q96PU8 whole entry, looked up): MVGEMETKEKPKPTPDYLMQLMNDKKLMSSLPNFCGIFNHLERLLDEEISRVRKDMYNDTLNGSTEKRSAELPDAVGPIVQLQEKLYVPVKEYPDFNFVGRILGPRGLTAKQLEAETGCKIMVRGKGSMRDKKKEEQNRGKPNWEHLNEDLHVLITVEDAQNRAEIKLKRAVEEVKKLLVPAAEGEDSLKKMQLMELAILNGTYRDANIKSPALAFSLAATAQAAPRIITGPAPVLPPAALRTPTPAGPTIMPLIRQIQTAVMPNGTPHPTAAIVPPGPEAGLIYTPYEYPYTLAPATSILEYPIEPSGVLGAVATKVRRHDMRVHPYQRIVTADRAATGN

Target | log2 fold change [1] | log2 fold change [2] | log2 fold change [3] | log2 fold change [4] | log2 fold change [5] | log2 fold change [6] | log2 fold change [7] | log2 fold change [8] | log2 fold change [9] | log2 fold change [10]
PHF5A (UniProt Q7RTV0) | 0.02 | 0.001 | 0.008 | 0 | 0.088 | 0.242 (active) | -0.073 | -0.073 | 0.011 | 0.109
PNN (UniProt Q9H307) | 0.051 | -0.047 | -0.134 | 0.032 | 0.004 | -0.146 | 0.145 | 0.124 | 0.056 | 
PEX7 (UniProt O00628) | 0.03 | -0.092 | -0.106 | -0.064 | -0.057 | -0.006 | 0.003 | -0.034 | 0.025 | 0.033
PPP1R12A (UniProt O14974) | -0.013 | -0.022 | -0.666 (active) | 0 | 0 | -0.119 | -0.014 | -0.003 | -0.514 (active) | -0.01
PRMT8 (UniProt Q9NR22) | 0.045 | -0.004 | -0.012 | 0.098 | -0.014 | 0.001 | -0.073 | 0.026 | -0.027 | 0.101
PML (UniProt P29590) | 0.031 | 0.006 | 0.052 | 0.045 | 0.012 | -0.025 | -0.05 | -0.021 | 0.07 | -0.035
PRKAB1 (UniProt Q9Y478) | 0.015 | -0.02 | -0.184 | 0.022 | -0.069 | -0.006 | -0.041 | -0.048 | 0.036 | 0.015
PELP1 (UniProt Q8IZL8) | 0.017 | -0.017 | -0.106 | 0.04 | -0.031 | 0.017 | -0.019 | 0.008 | 0.029 | -2.07 (active)
PRKCQ (UniProt Q04759) | 0.004 | -0.026 | -2.02 (active) | -0.02 | -0.037 | -0.103 | -0.011 | 0.028 | 0.024 | 0.018
RAB11FIP1 (UniProt Q6WKZ4) | 0.014 | -0.009 | -0.067 | 0.023 | -0.016 | -0.118 | -0.004 | 0.059 | -0.021 | 0.041
PSMC6 (UniProt P62333) | -0.026 | 0 | 0.044 | 0.019 | 0.093 | 0.077 | -0.206 | 0.01 | 0.075 | -0.01
POLR2A (UniProt P24928) | -0.029 | 0.054 | 0.342 (active) | 0.011 | -0.065 | 0.19 | 0.005 | -0.004 | -0.046 | 0.033
PLIN2 (UniProt Q99541) | 0.058 | 0.055 | 0.005 | -0.065 | -0.083 | -1.11 (active) | -0.014 | 0.007 | -0.031 | -0.022
POP1 (UniProt Q99575) | -0.024 | 0 | 0.001 | 0.029 | -0.006 | 0.013 | -0.03 | 0.003 | 0.008 | -0.271 (active)
QRSL1 (UniProt Q9H0R6) | 0.016 | 0.023 | -0.025 | 0.001 | -0.071 | -0.231 (active) | -0.003 | -0.087 | 0.041 | 0.025
PSMC1 (UniProt P62191) | -0.053 | -0.024 | 0.056 | 0.018 | 0.002 | 0.04 | -0.212 (active) | 0.032 | 0.031 | -0.007
QKI (UniProt Q96PU8) | -0.034 | -0.004 | -0.113 | 0.007 | 0.019 | -0.221 | -0.005 | -0.026 | 0.046 | -0.043
PLK1 (UniProt P53350) | -0.035 | 0.022 | -1.17 (active) | 0.006 | -0.011 | 0.186 | 0.015 | 0.019 | 0.005 | 0.144
PCK2 (UniProt Q16822) | -0.029 | 0.021 | -0.013 | -0.059 | -0.019 | 0.063 | 0.035 | -0.011 | -0.005 | 0.053
PRKCB isoform 2 (UniProt P05771) | 0.027 | -0.009 | -0.373 (active) | 0.022 | -0.057 | -0.049 | 0.028 | 0.014 | 0.013 | -0.025
PPP2R5E (UniProt Q16537) | -0.01 | -0.001 | -0.033 | -0.029 | -0.046 | -0.144 | 0.019 | 0.015 | 0.028 | 0.136
PRPF40A (UniProt O75400) | -0.093 | -0.085 | -0.149 | 0.095 | -0.022 | -0.411 (active) | 0.043 | -0.041 | -0.034 | 0.13
PYGB (UniProt P11216) | -0.029 | 0.037 | -0.246 (active) | -0.025 | 0.025 | 0.01 | 0.005 | 0.011 | 0.055 | 0.087
PCYT1B (UniProt Q9Y5K3) | 0.014 | -0.029 | -0.072 | 0.011 | 0.001 | -0.172 | 0.027 | -0.011 | 0.058 | -0.12
PSMD5 (UniProt Q16401) | 0.04 | -0.004 | 0.047 | -0.013 | -0.033 | -0.106 | -0.061 | -0.003 | 0 | -0.042
PRPF3 (UniProt O43395) | -0.018 | -0.038 | -0.179 | -0.008 | -0.055 | -0.205 | -0.001 | 0 | 0 | -0.2
PRPF31 (UniProt Q8WWY3) | -0.066 | -0.028 | -0.3 | 0.069 | -0.144 | -0.387 | 0.004 | 0 | -0.016 | -0.271
PEX13 (UniProt Q92968) | 0.053 | -0.067 | -0.011 | 0.062 | -0.193 | -0.201 | 0.036 | -0.032 | 0.003 | 0.024
PEX11B (UniProt O96011) | 0.025 | 0.04 | 0.032 | 0.005 | 0.008 | 0.075 | -0.058 | -0.031 | 0.055 | 0.012
PC (UniProt P11498) | -0.024 | 0.04 | -0.151 | -0.02 | -0.038 | 0.183 | -0.037 | -0.016 | -0.081 | 0.15
